Screening results (PubChem)
The sample as a whole holds a higher share of hits than the screen did.
PD-1 reverse act: activators reversing PD-1 mediated T-cell inhibition, primary screen, luminescence, primary human CD4 T cells, PD-L1 beads; CellTiter-Glo 96 h; activation, % (concentration not given with the values); 29,000 tested, under 10 active; call rule not given here;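 note: 0% = median vehicle wells and 100% = positive control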
U2OS ROS induce: ROS inducers in U2OS cancer cells, primary screen, cell-based, H2DCF-DA fluorescence; U2OS ROS induction; ROS induction (% of piperlongumine), % at 10 µM; 46,000 compounds, 2% hits; AID 624156, 2012; in the data active = ROS induction above about 79%, passing the limit was not always enough; inconclusive = no clear call, values can overlap the other calls;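 note: 0% = DMSO vehicle median and 100% = reference compound median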
NOMO-1 viab: NOMO-1 AML cell viability reduction, primary screen, STK33 inhibitor project, CellTiter-Glo luminescence; 37,000 compounds, 7.5% hits; NOMO-1 AML viability, 72 h; inhibition, % (no concentration beside the values); in the data active = inhibition above about 80%; inconclusive = no clear call, values can overlap the other calls
* hit, by the source's call; ? = inconclusive; / = no result shown.

SMILES	PD-1 reverse act	U2OS ROS induce	NOMO-1 viab
Cc1nn(-c2ccccc2)c2[nH]c(=O)c(C#N)c(-c3cccs3)c12	/	-5	/
C[C@@H]1CCCCO[C@@H](CN(C)C)[C@@H](C)CN([C@H](C)CO)C(=O)c2cc(NC(=O)Nc3ccccc3)ccc2O1	0	6	108*
Cc1coc(C)c1C(=O)CC1(O)C(=O)N(Cc2cccc3ccccc23)c2ccccc21 (centres undefined)	1	7	40
C[C@@H]1CN([C@H](C)CO)C(=O)c2cc(NC(=O)Cc3cn(C)c4ccccc34)ccc2O[C@H]1CN(C)Cc1ccc2c(c1)OCO2	1	16	24
Fc1cc(F)c(NC(=S)N2CCOCC2)c(F)c1	1	-7	-17
COc1c(Cc2ccccc2O)c(O)c(Cc2ccccc2O)c(O)c1C(=O)CCc1ccccc1	-1	16	106*
CC(C)(C)C(/C=C/c1ccc(Cl)cc1Cl)n1nnnc1C(C)(C)N1CCOCC1 (centres undefined)	-1	45	26
C[C@H]1CN([C@@H](C)CO)C(=O)Cc2cc(NS(=O)(=O)c3ccc(F)cc3)ccc2O[C@@H]1CN(C)Cc1ccccc1	2	26	31
CCC(=O)Nc1ccc2c(c1)N(CC)C(C)(C)CC2C (centres undefined)	1	11	99*
COc1ccc(C(=O)NC(c2ccccc2)c2ccccc2)cc1	-1	7	32
CCC(Sc1nc2cc3c(cc2c(=O)n1Cc1ccco1)OCO3)C(=O)NCc1ccc(C)cc1 (centres undefined)	/	2	/
COc1ccc(C2CC(=O)c3c(O)cc(O[C@@H]4O[C@H](CO[C@@H]5O[C@@H](C)[C@H](O)[C@@H](O)[C@H]5O)[C@@H](O)[C@H](O)[C@H]4O)cc3O2)cc1 (some centres undefined)	1	1	12
COc1ccc(NC(=O)C2C=C3C=CC(=O)C=C3OC2=Nc2ccc(C(=O)O)cc2)cc1 (centres undefined)	/	12	/
CCCc1nc(NCc2ccccc2)c(C#N)c2c1CCCC2	/	-5	/
COc1ccc(C(=O)CC2(O)C(=O)N(Cc3ccc(Cl)c(Cl)c3)c3ccccc32)cc1OC (centres undefined)	1	6	43
CC(N=Cc1c(O)ccc2ccccc12)C12CC3CC(CC(C3)C1)C2 (centres undefined)	1	67	101*
CCC(C)C1NC(=O)C(CCC(=O)O)N(C)C(=O)C(C(C)C)N(C)C(=O)CNC(=O)C2CCCN2C(=O)C(Cc2ccccc2)NC(=O)C(C(C)CC)OC(=O)C(CCC(=O)O)N(C)C(=O)C(C(C)C)NC(=O)C2CCCCN2C1=O (centres undefined)	2	26	110*
C[C@@H]1CCCCO[C@@H](CN(C)C(=O)Nc2ccccc2)[C@@H](C)CN([C@H](C)CO)C(=O)c2cc(NC(=O)CCC(F)(F)F)ccc2O1	0	95*	22
CC(C)(C)c1ccc(NC(=O)c2ccc(N3C(=O)CSCC3=O)cc2)cc1	/	150*	/
C[C@@H]1CN([C@H](C)CO)C(=O)Cc2cc(NS(=O)(=O)c3ccc(Cl)cc3)ccc2O[C@H]1CN(C)Cc1ccc(C(=O)Nc2ccccc2N)cc1	-2	-3	62
C[C@H]1CN([C@@H](C)CO)C(=O)Cc2cc(NC(=O)CCC(F)(F)F)ccc2O[C@@H]1CN(C)Cc1ccc(-c2ccccc2)cc1	/	59	97*
CCC(C)NC(=O)c1ccc(N(CC)CC)cc1 (centres undefined)	1	-14	28
Cc1ccc(CS(=O)Cc2ccc(C(=O)N3CCN(Cc4ccccc4)CC3)o2)cc1 (centres undefined)	/	-6	/
C[C@@H]1CCCCO[C@@H](CN(C)Cc2ccc(Cl)c(Cl)c2)[C@@H](C)CN([C@H](C)CO)C(=O)c2cc(NC(=O)Cc3ccccc3)ccc2O1	-1	131*	102*
CC(Oc1ccc(Cl)cc1Cl)C(=O)Nc1cccc(-c2nnc(-c3ccccc3)o2)c1 (centres undefined)	4	15	35
SMILES	PD-1 reverse act	U2OS ROS induce	NOMO-1 viab
CC(c1ccccc1)n1c(OC(=O)N(C)C)nnc1SCC(=O)c1ccc2c(c1)OCCO2 (centres undefined)	/	-10	/
C[C@@H]1CN([C@H](C)CO)C(=O)c2cc(N(C)C)ccc2O[C@@H]1CN(C)Cc1ccc(C(=O)Nc2ccccc2N)cc1	-5	37	110*
C[C@H]1CN([C@@H](C)CO)C(=O)c2cc(NC(=O)Nc3ccc(C(F)(F)F)cc3)ccc2O[C@H]1CN(C)C(=O)Nc1ccc(F)cc1	0	8	76
C=CCn1c(=S)n(CC=C)c2ccccc21	/	-17	/
CCOC(=O)CC(=O)c1ccn(C)n1	/	-12	/
CCOC(=O)c1nc2ccccc2c(=O)n1/N=C/c1cc(Cl)cc(Cl)c1O	0	-5	101*
COc1ccc(NC(=O)N(C)C[C@H]2Oc3ccc(NS(=O)(=O)c4ccc(OC)cc4)cc3CC(=O)N([C@@H](C)CO)C[C@H]2C)cc1	0	3	6
C[C@@H]1CCCCO[C@@H](CN(C)Cc2ccc(Cl)c(Cl)c2)[C@@H](C)CN([C@H](C)CO)C(=O)c2cc(NS(=O)(=O)c3ccc(Cl)cc3)ccc2O1	-9	31	73
O=C(Nc1ccccc1)c1cc([N+](=O)[O-])ccc1Cl	-20	1	118*
